Source: PubChem BioAssay (EPA / NIEHS)
Where “and” joins values, the source holds several entries; their conditions need not be identical. Equal values may be shown once. Results filed as inconclusive are left out. Some compounds were tested as several samples or in several runs, with calls that do not always agree. Calls of active or inactive are those of the source. Rule for the calls: active = hit-call score of the fitted dose curve at least 0.9, where 1 is the maximum; inconclusive = response in the unintended direction; inactive = score below 0.9.

Each compound was assayed against human CYP2C9, CYP2C9 (gene 1559) (UniProt P11712) (assay: NVS_ADME_hCYP2C9: NovaScreen (NVS) CYP450-related Enzyme Activity (ADME) Assay for human CYP2C9 (AID 2283108)).
human CYP2C9, CYP2C9 (gene 1559), sequence (P11712 whole entry, looked up): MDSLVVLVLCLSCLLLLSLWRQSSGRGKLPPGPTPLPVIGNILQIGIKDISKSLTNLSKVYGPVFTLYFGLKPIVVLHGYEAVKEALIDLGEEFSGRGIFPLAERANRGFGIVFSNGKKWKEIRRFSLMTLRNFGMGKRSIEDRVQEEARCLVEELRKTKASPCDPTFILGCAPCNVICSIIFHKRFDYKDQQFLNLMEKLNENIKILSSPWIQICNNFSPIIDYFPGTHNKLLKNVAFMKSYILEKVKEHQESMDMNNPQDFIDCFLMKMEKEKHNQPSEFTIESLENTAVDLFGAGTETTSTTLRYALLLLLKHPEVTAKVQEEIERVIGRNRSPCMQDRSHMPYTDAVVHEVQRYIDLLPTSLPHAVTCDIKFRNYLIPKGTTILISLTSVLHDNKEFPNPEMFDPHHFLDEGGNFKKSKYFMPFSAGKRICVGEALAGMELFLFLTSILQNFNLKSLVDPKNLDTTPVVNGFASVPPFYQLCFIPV
Description: NVS_ADME_hCYP2C9 is a biochemical, single-readout assay that uses extracted gene-proteins from SF9 in a cell-free assay. Measurements were taken 0.75 hour after chemical dosing in a 96-well plate.NVS_ADME_hCYP2C9 is one of one assay component(s) measured or calculated from the NVS_ADME_hCYP2C9 assay. It is designed to make measurements of enzyme activity, a form of enzyme reporter, as detected with fluorescence intensity signals by Fluorescence technology.Data from the assay component NVS_ADME_hCYP2C9 was analyzed into 1 assay endpoint. This assay endpoint, NVS_ADME_hCYP2C9, was analyzed in the positive analysis fitting direction relative to Acetonitrile as the negative control and baseline of activity. Using a type of enzyme reporter, loss-of-signal activity can be used to understand changes in the enzymatic activity as they relate to the gene CYP2C9. Furthermore, this assay endpoint can be referred to as a primary readout, because this assay has produced multiple assay endpoints where this one serves a enzymatic activity function. To generalize the intended target to other relatable targets, this assay endpoint is annotated to the cyp intended target family, where the subfamily is xenobiotic metabolism.
Binding assays used specific radioligands (tritiated, iodinated) with non-radioactive competitive displacement ligands in agonist or antagonist protocols (as indicated) and various reference compounds and inhibitors to titrate specific binding to receptors and transporters. Most enzyme assays (CYPs, kinases, phosphatases, proteases, HDACs) used recombinant protein and specific substrates (fluorescence mostly, some colorimetric and radioactive) and inhibitors, followed by a biochemical separation of substrate and product. All assays for the biochemical HTS were initially run in duplicate at a single concentration (10 uM for CYP450 assays and 25 uM for all others). […] Each assay was run with positive and negative controls, and concurrent controls on every plate. The follow-up (secondary) screen tested active chemical-pairs in concentration series, as well as a few additional assays not tested in the primary screen, some selected negative inactives, and several cases re-run in the concentration series for confirmatory purposes.
`N#CC(CCc1ccc(Cl)cc1)(Cn1cncn1)c1ccccc1` (stereo unspecified) was tested, and the AC50 was 1.14 µM (active). For `CCOP(=S)(OCC)SCn1c(=O)oc2cc(Cl)ccc21`, the AC50 was 1.8 µM (active). `CS/C(C)=N/OC(=O)N(C)SN(C)C(=O)O/N=C(\C)SC` was tested, and the AC50 was 5.64 µM (active). `Cc1ccc(-c2c(Cl)nc(C#N)n2S(=O)(=O)N(C)C)cc1` was tested, and the AC50 was 4.54 µM (active). For `COC(=O)N(OC)c1ccccc1COc1ccn(-c2ccc(Cl)cc2)n1`, the AC50 was 1.26 µM (active). In the case of `CCCCC(CC)COC(=O)c1ccccc1C(=O)OCC(CC)CCCC` (stereo unspecified), the outcome is reported as “inactive”. In the case of `C=CCC1=C(C)C(OC(=O)C2C(C=C(C)C)C2(C)C)CC1=O` (stereo unspecified), the AC50 is reported as 7.07 µM (active) and 14.6 µM (active) and 6.76 µM (active) and the outcome is reported as “inactive”. For `CC1COC(Cn2cncn2)(c2ccc(Oc3ccc(Cl)cc3)cc2Cl)O1` (stereo unspecified), the AC50 was 1.34 µM (active). With `N#Cc1nn(-c2c(Cl)cc(C(F)(F)F)cc2Cl)c(N)c1S(=O)C(F)(F)F` (stereo unspecified) the AC50 was 1.14 µM (active). `COc1nc(C)nc(NC(=O)NS(=O)(=O)c2ccccc2CCC(F)(F)F)n1` was tested, and the outcome was “inactive”. In the case of `C=CCC1=C(C)[C@@H](OC(=O)[C@@H]2[C@@H](C=C(C)C)C2(C)C)CC1=O`, the AC50 is reported as 5.73 µM (active). For `CCCC1COC(Cn2cncn2)(c2ccc(Cl)cc2Cl)O1` (stereo unspecified), the AC50 was 1.65 µM (active) and 4.57 µM (active). For `CCOC(=O)CC(SP(=S)(OC)OC)C(=O)OCC` (stereo unspecified), the AC50 was 0.752 µM (active). `CO/C=C(/C(=O)OC)c1ccccc1Oc1cc(Oc2ccccc2C#N)ncn1` was tested, and the outcome was “inactive”. For `CN(C)C(=S)SSC(=S)N(C)C`, the AC50 was 1.92 µM (active). With `OC(c1ccc(Cl)cc1)(c1cncnc1)c1ccccc1Cl` (stereo unspecified) the AC50 was 2.35 µM (active). In the case of `O=C(Nc1ccccc1)Nc1ccnc(Cl)c1`, the AC50 is reported as 2.46 µM (active). For `COc1ccc(C(c2ccc(OC)cc2)C(Cl)(Cl)Cl)cc1`, the AC50 was 10 µM (active). `C#CCOS(=O)OC1CCCCC1Oc1ccc(C(C)(C)C)cc1` (stereo unspecified) was tested, and the outcome was “inactive”. With `CNC(=S)S` the outcome was “inactive”.
